Screening results: PubChem BioAssay, National Center for Advancing Translational Sciences (NCATS)
An excerpt weighted towards active compounds, which were near 7.5% of everything screened.
NPC1 promoter act = qHTS Assay for NPC1 Promoter Activators; Huh7 NPC1 promoter luciferase reporter, 24 h; actives 2.4% (n = 320,000); Potency, µM (titrated, usually from 9.22 µM), for the others: at the highest dose activation, hits mostly activators; AID 485313, 2010; further: % of control where 0% means no effect; nearly all actives have a fitted effect of over 60% in size
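Luminescence read-out of NPC1 promoter-driven luciferase in stably transfected Huh7 cells; compounds delivered in DMSO and left 24 h at 37C, 5% CO2, qHTS titration format.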
ELG1 genotox = qHTS screen for small molecules that induce genotoxicity in human embryonic kidney (HEK293T) cells expressing luciferase-tagged ELG1. HEK293T ELG1-luciferase reporter, luminescence, 16 h. Potency, µM (top dose mostly 46 µM), inactives show top-dose activity change, positive = activation, actives largely listed as activators. actives 1.3% (n = 330,000); further: % of control where 0% means no effect; nearly all actives have a fitted effect of over 60% in size
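DMSO vehicle served as control against compound-treated ELG1-luciferase HEK293T cells; exposure lasted 16 hr at 37 °C and 5% CO2, followed by ONE-Glo luminescence detection after 30 min.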
Rab9 promoter act = qHTS Assay for Rab9 Promoter Activators | Huh7 Rab9 promoter-luciferase reporter, luminescence, 24 h | Potency, µM (highest dose often 9.22 µM), for the others: at the top dose activation, negative = inhibition, hits mostly activators | AID 485297, 2010 | actives 2.8% (n = 320,000); further: % of control where 0% means no effect; nearly all actives have a fitted effect of over 60% in size
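Huh7 cells stably carrying a Rab9 promoter-luciferase reporter, 1500 cells per well in OP-MEM I with 10% FBS, treated with compound 24 hours at 37C. Luciferase activity read by luminescence after 10 minutes with Amplite reagent.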
FLuc counter = qHTS profiling assay for firefly luciferase inhibitor/activator using purifed enzyme and Km concentrations of substrates (counterscreen for miR-21 project) | AID 588342, 2011 | Potency, µM (series often up to 57.5 µM), for inactives: at the top dose activity change, negative = inhibition, usual class: inhibitors | purified FLuc, Km substrates, luminescence inhibition | Luciferin 4-monooxygenase (Photinus pyralis), P08659 | actives 6.9% (n = 360,000);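 further: plate controls were vehicle for no effect and reference inhibitor for full effect; nearly all actives have a fitted effect of over 55% in size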
Target sequence (P08659 whole entry, looked up): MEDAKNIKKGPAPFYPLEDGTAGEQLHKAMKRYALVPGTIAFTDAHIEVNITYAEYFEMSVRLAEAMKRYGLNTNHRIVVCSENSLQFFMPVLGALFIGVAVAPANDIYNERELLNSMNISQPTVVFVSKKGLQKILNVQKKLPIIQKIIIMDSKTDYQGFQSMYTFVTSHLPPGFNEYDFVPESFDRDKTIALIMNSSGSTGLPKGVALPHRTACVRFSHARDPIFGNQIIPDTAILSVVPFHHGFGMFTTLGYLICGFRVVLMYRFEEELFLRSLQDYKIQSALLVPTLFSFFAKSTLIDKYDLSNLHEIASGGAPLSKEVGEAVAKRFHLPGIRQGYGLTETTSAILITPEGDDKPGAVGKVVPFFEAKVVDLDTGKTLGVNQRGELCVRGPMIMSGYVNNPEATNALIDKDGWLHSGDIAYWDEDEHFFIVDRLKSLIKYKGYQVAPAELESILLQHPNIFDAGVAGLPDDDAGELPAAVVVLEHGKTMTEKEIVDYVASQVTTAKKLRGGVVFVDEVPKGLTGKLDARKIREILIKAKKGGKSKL
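Biochemical qHTS of compounds, final roughly 60 µM downward over six points, against 10 nM purified firefly luciferase using Km concentrations of substrates (10 uM D-luciferin, 10 uM ATP) in Tris acetate pH 7.5 buffer; luminescence output.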
Luc counter = Counterscreen for Luciferase (Kinase-Glo TM) Inhibition | Luciferin 4-monooxygenase (Photuris pensylvanica), Q27757 | Kinase-Glo luciferase, ATP luminescence, 8 min | Potency, µM (top dose mostly 38.3 µM), without a hit: top-dose activity change, negative = inhibition, actives largely listed as inhibitors | actives 0.28% (n = 200,000); further: on the % scale 0 is the no-effect control and ±100 the full control effect; nearly all actives have a fitted effect of over 60% in size
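Recombinant Kinase-Glo luciferase, 10 uM ATP (linear range), luciferin; imidazole pH 7.2 / KCl / MgCl2 / Tween / BSA buffer; 8 min RT; luminescence.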
SMN2 splice up = qHTS Assay for Enhancers of SMN2 Splice Variant Expression. Potency, µM (top dose mostly 46.1 µM), for inactives: at the top dose activity change, positive = activation, actives largely listed as activators. HEK293 SMN2-luciferase splicing reporter, luminescence, 30-36 h. actives 2.8% (n = 210,000). AID 1458, 2008; further: % of control where 0% means no effect; nearly all actives have a fitted effect of over 55% in size
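HEK293 cells carry an SMN2 […]–luciferase reporter in which exon 7 inclusion puts luciferase in frame. Cells were plated 10-12 h before compound addition, then incubated 30-36 h at 37C. ONE-Glo luminescence was read; sodium butyrate at 4.5 mM final served as control.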
Numbers without * were called inactive; [ ] = dose if it differs, or a comment. The call rests on the fitted dose curve; in most records, active means well fitted curve in the direction sought with a large enough effect; inconclusive means small, poorly fitted or top-dose-only effect, or another doubt; inactive means no such curve, though single readings can be large; an effect the other way counts as inactive or inconclusive. Potency means the concentration at half of the fitted maximal effect.

Screening COc1ccc2cc(-c3cn4c(n3)sc3cc(F)ccc34)c(=O)oc2c1 returned FLuc counter 9.5µM*.
`COc1cccc(C(C)NC(=O)Nc2ccccc2Cl)c1` (centres undefined) gave NPC1 promoter act 3%, ELG1 genotox 0%, Rab9 promoter act -4%, FLuc counter -7%, Luc counter 2% and SMN2 splice up -45%.
Screening Cc1ccc(SCC(=O)OCC(=O)N(C)CC(=O)Nc2ccccc2Cl)cc1 returned NPC1 promoter act 0%, ELG1 genotox 0%, Rab9 promoter act -4% and FLuc counter -15%.
Screening CC(C)OCCCNc1ncnc2c1cnn2-c1ccccc1 returned NPC1 promoter act 1.4µM*, ELG1 genotox -1%, Rab9 promoter act 0.45µM*, FLuc counter 4.3µM*, Luc counter -5% and SMN2 splice up -10%.
For Oc1ccccc1-c1nnc(COc2ccc(Cl)cc2Cl)o1 the results were NPC1 promoter act -1%, ELG1 genotox 13µM*, Rab9 promoter act 19%, FLuc counter inconclusive, Luc counter -3% and SMN2 splice up inconclusive.
`COc1ccc(Nc2nc(-c3cc4cccc(OC)c4oc3=O)cs2)cc1` gave NPC1 promoter act -2%, ELG1 genotox 6%, Rab9 promoter act 2%, FLuc counter -17%, Luc counter -3% and SMN2 splice up 8%.
For Cc1ccccc1-c1nc(-c2ccccn2)no1 the results were NPC1 promoter act inconclusive, ELG1 genotox inconclusive, Rab9 promoter act 0.45µM*, FLuc counter 0.48µM*, Luc counter 6.3µM* and SMN2 splice up 1.1µM*.
`COc1ccc(NC(=O)N2CCc3c([nH]c4ccc(OC)cc34)C2c2ccc(OC)cc2)cc1` (centres undefined) gave FLuc counter 1%.
`Cc1nn2c(-c3ccc(Cl)cc3Cl)nnc2s1` gave NPC1 promoter act -1%, ELG1 genotox 2%, Rab9 promoter act -9%, FLuc counter 5%, Luc counter -8% and SMN2 splice up 4%.
`CN(Cc1nc2c(s1)CCCC2)C(=O)CCc1nnc(-c2ccccc2)o1` gave NPC1 promoter act 14%, ELG1 genotox 16%, Rab9 promoter act 23% and FLuc counter inconclusive.
For Cc1ccc(OCCn2c(=O)n(C)c3ccccc32)cc1 the results were NPC1 promoter act 3.2µM*, ELG1 genotox inconclusive, Rab9 promoter act 2.8µM*, FLuc counter 11µM* and Luc counter -6%.
O=C(O)[C@H]1CN(CCCP(=O)(O)O)CCN1 was read as Luc counter 2%.
Screening CCc1nnc(NC(=O)c2sc3nc4c(cc3c2N)CCCCCC4)s1 returned NPC1 promoter act inconclusive, ELG1 genotox inconclusive, Rab9 promoter act 2.8µM*, FLuc counter 4.8µM*, Luc counter 2% and SMN2 splice up 13µM*.
Screening Cc1cc(C)cc(NC(=O)N2CCC(N3CCCCC3)CC2)c1 returned FLuc counter -1% and SMN2 splice up 22%.
COCCNC(=O)c1noc2c1CCc1cc(OC)ccc1-2 was read as NPC1 promoter act 3.5µM*, ELG1 genotox inconclusive, Rab9 promoter act inconclusive, FLuc counter inconclusive, Luc counter -2% and SMN2 splice up 7.9µM*.
`CC(=O)Nc1ccc2nc(-c3ccccc3)cn2c1` gave NPC1 promoter act 1µM*, ELG1 genotox 5.8µM*, Rab9 promoter act 1.1µM*, FLuc counter 2.1µM*, Luc counter -14% and SMN2 splice up 2.5µM*.
`COc1ccccc1-c1nnc(SCc2nc3ccccc3s2)n1C` gave NPC1 promoter act 20%, ELG1 genotox 4%, Rab9 promoter act 24%, FLuc counter inconclusive, Luc counter 1% and SMN2 splice up 0%.
For O=C(CN1C(=O)/C(=C/c2ccc(C(F)(F)F)cc2)Sc2ccccc21)NCCCN1CCOCC1 the results were NPC1 promoter act -4%, ELG1 genotox 1%[9.26 µM], Rab9 promoter act -1% and FLuc counter inconclusive.
Screening O=C1C2C3CCC(CC3)C2C(=O)N1c1ccccc1 (centres undefined) returned NPC1 promoter act 1%, ELG1 genotox -2%, Rab9 promoter act 1%[1.84 µM] and FLuc counter -5%.
Screening Cc1ccc(C(=O)Nc2ccc3ccccc3c2)cc1 returned NPC1 promoter act 0.1µM*, ELG1 genotox 0.29µM*, Rab9 promoter act 0.22µM* and FLuc counter 0.076µM*.
For CN(C)c1cccc(C(=O)Nc2ccc(N3CCOCC3)cc2)c1 the results were NPC1 promoter act 22%, ELG1 genotox inconclusive, Rab9 promoter act inconclusive, FLuc counter 21µM*, Luc counter -10% and SMN2 splice up inconclusive.
`Cc1cccc(NC(=O)c2cccc(N3C(=O)CCC3=O)c2)c1` gave NPC1 promoter act 3%, ELG1 genotox -1%, Rab9 promoter act 0% and FLuc counter 1%.
`Cc1cccc(NC(=S)N/N=C/c2cccc(O)c2)c1C` gave NPC1 promoter act -26%, ELG1 genotox -4%, Rab9 promoter act -31% and FLuc counter inconclusive.
`O=c1oc2ccccc2c(O)c1/C=C1\C=Nc2ccccc21` gave NPC1 promoter act 13%, ELG1 genotox -2%, Rab9 promoter act -3%, FLuc counter 27µM*, Luc counter 0% and SMN2 splice up -13%.
`COc1ccc2oc(=O)c(-c3csc(Nc4cccc(O)c4)n3)cc2c1` gave NPC1 promoter act 11%, ELG1 genotox 0%, Rab9 promoter act -2%, FLuc counter 1.7µM*, Luc counter -2% and SMN2 splice up inconclusive.
For C=CCn1c(N)c(C(=O)NCCC2=CCCCC2)sc1=S the results were NPC1 promoter act 24%, ELG1 genotox inconclusive, Rab9 promoter act 19%, FLuc counter inconclusive, Luc counter 4% and SMN2 splice up 13µM*.
For Cc1ccc(Oc2nc(-c3cccnc3)nc3ccccc23)c([N+](=O)[O-])n1 the results were NPC1 promoter act -4%, ELG1 genotox -5%, Rab9 promoter act -7%, FLuc counter -1%, Luc counter -1% and SMN2 splice up -23%.
CCc1cccc(CC)c1NC(=O)Cc1csc(C)n1 was read as FLuc counter -1% and SMN2 splice up -4%.
`O=C(Nc1nc2ccc(F)cc2s1)c1cccs1` gave NPC1 promoter act 3.2µM*, ELG1 genotox inconclusive, Rab9 promoter act 1.1µM*, FLuc counter 2.4µM*, Luc counter -28% and SMN2 splice up 3.2µM*.
